# The list is not random: actives were taken first. Their share in the collection is about 7.5%.
# Vaccinia mCherry: inhibitors of vaccinia virus infection (mCherry reporter signal). Potency, µM (doses to about 36.5 µM), hits mostly inhibitors. Vaccinia virus mCherry reporter infection, fluorescence. AID 720579. 310,000 compounds, 0.63% hits; calls by dose curve; tested in A549 cells; further: nearly all actives have a fitted effect of over 35% in size
# HCV inhibitor: blocks hepatitis C virus; Huh7.5.1 HCVcc-Cre infection, luciferase reporter, 44 h; Potency, µM (doses to about 41.8 µM), hits mostly inhibitors; 340,000 compounds, 3.4% hits; AID 651820
#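 Antiviral activity was scored by luciferase reporter output from cells infected with HCVcc-Cre (~0.5 moi) in presence of compound, 44 h infection period, cells seeded 1,000/well 4 h prior.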
# HCMV inh: inhibitors of human cytomegalovirus. HFF cells, HCMV-luciferase reporter, 72 h; active compounds read low. activity change, negative = inhibition, % at 57.5 µM. 410,000 compounds, 4.5% hits. AID 1259415; in the data active means activity change below about -60%; inconclusive means no clear call, values can overlap the other calls; inactive means above about -39%
#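 Inhibition of viral replication was scored as loss of reporter luminescence in HFFs infected with HCMV-luciferase (MOI 1 PFU/cell) for 72 h; compounds tested at 2 doses, normalized to buffer and Salinomycin controls.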
# FMDV inh: foot and mouth disease virus antiviral activity. 410,000 compounds, 1.2% hits. Potency, µM (top dose mostly 57.9 µM), usual class: inhibitors. FMDV antiviral cell-based qHTS; calls by dose curve; tested in HEK293T cells; further: read-out not given here; nearly all actives have a fitted effect of over 45% in size
# Giardia FBPA inh: Giardia lamblia aldolase inhibition. 290,000 compounds, 0.71% hits. purified Giardia FBPA. Potency, µM (series often up to 59.6 µM), most hits filed as inhibitors; further: nearly all actives have a fitted effect of over 55% in size
# Target sequence (A8B2U2 whole entry, looked up): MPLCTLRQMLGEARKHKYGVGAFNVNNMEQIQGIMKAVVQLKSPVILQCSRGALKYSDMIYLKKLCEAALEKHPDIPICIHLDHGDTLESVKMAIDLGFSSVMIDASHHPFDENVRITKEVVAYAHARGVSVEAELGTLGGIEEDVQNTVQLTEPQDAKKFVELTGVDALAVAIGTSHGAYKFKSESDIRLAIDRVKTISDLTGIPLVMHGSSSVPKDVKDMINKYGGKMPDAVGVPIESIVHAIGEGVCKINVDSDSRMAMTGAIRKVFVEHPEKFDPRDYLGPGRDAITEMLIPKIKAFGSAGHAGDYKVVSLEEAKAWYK
#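 Giardia FBPA (40 nM reagent) was preincubated 10 min at RT with compound (up to 57.5 uM final), then substrate plus GAPDH/TPI/NAD/arsenate coupling system with diaphorase/resazurin was added; resorufin fluorescence (525/598 nm) was read after 20 min.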
# VACV Venus inh: vaccinia inhibition (Venus reporter); Vaccinia virus Venus reporter expression, fluorescence; Potency, µM (top dose mostly 36.5 µM), hits mostly inhibitors; 330,000 compounds, 0.46% hits; AID 720580; calls by dose curve; tested in A549 cells; further: nearly all actives have a fitted effect of over 30% in size
# Numbers stand for hits; n = inactive; u = inconclusive; x = not tested or not shown; [ ] = remark or other dose. Unless noted, the call rests on the fitted dose curve; in most records, active means well fitted curve in the direction sought with a large enough effect; inconclusive means small, poorly fitted or top-dose-only effect, or another doubt; inactive means no such curve, though single readings can be large; an effect the other way counts as inactive or inconclusive.
SMILES,Vaccinia mCherry,HCV inhibitor,HCMV inh,FMDV inh,Giardia FBPA inh,VACV Venus inh
CCN(CC(=O)NCc1cccs1)C(=O)/C=C/c1cc(Br)ccc1OC(F)F,x,n,u,n,x,x
N#CC(c1ccccn1)c1ncc(C(F)(F)F)cc1Cl (stereo not given),n,u,n,n,n,n
COc1ccc(S(=O)(=O)Nc2ccccc2OC)cc1NC(=O)CC1CC2CCC1C2 (stereo not given),n,6.3µM,u,n,n,u
COc1ccc(Cn2c(=O)[nH]c3cc(C(=O)NC4CCN(Cc5ccccc5)CC4)ccc32)cc1,n,10µM,n,u,n,n
CC(C)N1CCC(N2CCN(Cc3ccc(-c4ccc(Cl)cc4)o3)CC2CCO)CC1 (stereo not given),n,3.98µM,n,n,n,u
COCCNC(=O)CSc1nc(-c2ccc(C)cc2)[nH]c1-c1ccc(OC)cc1,n,x,n,n,x,n
Cc1ccc(Nc2c(-c3ccc(C)cc3)nc3c(C)cccn23)cc1,n,x,n,n,x,n
CCCN1C(=O)S/C(=C/c2ccc(N3CCOCC3)o2)C1=O,u,u,-78.8,n,u,n
CCOc1ccccc1NC(=O)CN1C(=O)NC(Cc2c[nH]c3ccccc23)C1=O (stereo not given),x,n,n,n,x,x
COc1cc(CNc2ccc3[nH]c(=O)[nH]c3c2)cc(Br)c1OCc1ccccc1F,6.31µM,u,n,u,n,u
COc1cc(OC)c(C(=O)Nc2ccc(S(=O)(=O)N3CCCCC3)cc2)cc1OC,n,n,n,n,x,n
O=C(N/N=C/c1ccoc1)c1ccc(Cl)cc1,x,n,-74.6,n,x,x
CCOc1ccccc1C(=O)Nc1ccccc1C(N)=O,x,n,n,n,n,x
COc1ccc(Nc2nc(NCC3CCCO3)c3ccccc3n2)c(OC)c1 (stereo not given),u,10µM,-91,u,n,n
C/C(=C\C(=S)Nc1ccccc1)Nc1ccc2ccccc2c1,n,n,n,n,2µM,n
CN(C)S(=O)(=O)c1cccc(C(=O)Nc2ccccc2)c1,n,n,n,n,n,n
COc1ccc(/C=N/Nc2cc(C)nc(-n3nc(C)cc3C)n2)cc1,u,u,-99,32µM,n,u
O=C(N/N=C(\CC(=O)c1cccs1)C(F)(F)F)c1ccncc1,u,u,-76,n,n,n
CN1CCN(C(=O)C2Cc3c(-c4ccc5c(c4)OCO5)ccnc3O2)CC1 (stereo not given),n,x,n,n,x,n
COC(=O)[C@@H]1[C@@H](CO)[C@@H]2Cn3c(ccc(Br)c3=O)[C@H]1N2C(=O)c1ccncc1,x,x,n,x,x,x
Cc1sc2ncnc(N3CCC(C(=O)Nc4ccc(Br)cc4Br)CC3)c2c1C,n,u,n,20µM,x,n
CCc1ccc(/C=C/C(=O)c2c(C)cc(C)[nH]c2=O)cc1,x,u,-95.0,28.2µM,n,u
CCCCc1nc2ccccc2c(=O)n1NC(=O)c1c(O)c2c(n(CC(C)C)c1=O)CCCC2,n,n,-79,n,n,n
CCOc1ccc(/C=N/NC(=O)C2CC2)c(OCC)c1,n,4.47µM,n,n,x,n
CC(C)n1ncc2c(C(=O)NCc3cccnc3)cc(C3CC3)nc21,x,7.94µM,n,n,x,x
SMILES,Vaccinia mCherry,HCV inhibitor,HCMV inh,FMDV inh,Giardia FBPA inh,VACV Venus inh
Cc1c(C(=O)OCCOc2ccc(Br)cc2)sc(=S)n1C,n,n,n,n,n,n
c1ccc(Nc2nc(NCC3CCCO3)c3ccccc3n2)cc1 (stereo not given),u,7.1µM,u,28µM,n,n
CCOC(=O)c1c(S(=O)(=O)N2CCCC(C(=O)N3CCN(c4cc(C)ccc4C)CC3)C2)c(C)n(C)c1C (stereo not given),n,x,n,n,x,n
CCCCn1c(N)c(N(CCOC)C(=O)COC(=O)CCOc2ccc(C)cc2)c(=O)[nH]c1=O,x,n,n,n,x,x
O=C(c1nnnn1-c1ccc(Br)cc1)C1CC1,x,x,n,x,x,x
COc1ccc(S(=O)(=O)N2CCCCCC2)cc1NC(=O)Cc1cc(OC)c(OC)c(OC)c1,n,n,n,n,n,n
O=C(C[C@@H]1C/C=C/CC[C@H](Cc2ccc(F)cc2)C(=O)OC[C@@H](Cc2ccccc2)NC1=O)N[C@H](CO)Cc1ccccc1,10µM,u,-98.5,n,x,14.1µM
Cc1ccc(N(CC(=O)NC2CC3CCC2C3)S(C)(=O)=O)cc1C (stereo not given),x,n,n,n,n,x
COc1ccc(-c2noc3c2-c2nc(-c4c(F)cccc4F)sc2CC3)cc1,n,3.5µM,n,u,n,n
O=C(Nc1cccc(-c2cccc(Cl)c2)c1)C1CCN(CC2CCOC2)CC1 (stereo not given),x,10µM,u,n,x,x
C/C(=C\CO)CCC(C)CCCC(C)CCCC(C)C (stereo not given),n,x,x,n,n,n
CCn1cc(CN(C)S(=O)(=O)c2cccc([N+](=O)[O-])c2)cn1,n,n,n,n,n,n
O=c1[nH]c(=O)c2[nH]c(=S)[nH]c2[nH]1,n,n,n,n,x,n
Cc1nnc(SCC(=O)Nc2cccc(S(=O)(=O)N3CCCCC3)c2)s1,x,n,n,n,x,x
O=c1[nH]c(=O)n(-c2ccc(F)cc2)c2c1C(C(F)(F)F)(C(F)(F)F)N=C(c1ccc(F)cc1)N2,u,12.6µM,-99.4,10µM,n,u
COc1ccc(NC(=O)C2(c3ccc(NC(=O)c4ccc(C)cc4)cc3)CCCC2)cc1,x,n,n,n,n,x
O=C(NCC(c1cccnc1)N1CCN(c2ccc(F)cc2)CC1)c1cccc(Cl)c1 (stereo not given),n[1.46 µM],14.1µM,n,25.1µM,n,u
COc1cc(CN=C(C)c2c(O)n(C3CCCCC3)c(=O)[nH]c2=O)cc(OC)c1,n,10µM,n,u,n,n
C=C(C)c1cccc(C(C)(C)NC(=O)Nc2nncs2)c1,n,u,n,n,n,n
CC(C)Oc1nc(-c2ccccc2O)nc2ccccc12,x,12.6µM,n,n,n,x
N#CCCn1c(=O)c(-c2cccs2)nc2cnc(Oc3ccccc3)nc21,x,x,x,n,n,x
O=C(NCCCN1CCOCC1)NC12CC3CC(CC(C3)C1)C2,x,n,n,n,n,n
O=C(O)c1nn(CC(=O)N2CCN(c3ncc(C(F)(F)F)cc3Cl)CC2)c(=O)c2ccccc12,u,u,u,u,n,n
Nc1nc(NCC2CCCO2)nc(Nc2ccc(Cl)cc2)c1[N+](=O)[O-] (stereo not given),n,n,-69,n,n,n
CC(C)(C)c1ccc(-c2noc(CCC(=O)NCC3CCCO3)n2)cc1 (stereo not given),x,u,-72,n,n,x
NC(=O)c1c(NC(=O)c2ccncc2)sc2c1CCCC2,n,13µM,n,n,n,u
c1ccc2c(c1)-c1ccccc1C2N1CCOCC1,n,n,n,n,x,n
COc1ccc(N(C(=O)C2COc3ccccc3O2)C(C(=O)NC2CCCCC2)c2ccccc2)cc1OC (stereo not given),n,u,-63,n,n,n

# Source: PubChem BioAssay
